Drawing on PubChem BioAssay (NCATS), this text covers activity change, negative = inhibition and Potency for 16 compounds.

Where “and” joins values, the source holds several entries; their conditions need not be identical. Identical values can stand only once. Results filed as inconclusive are left out. Entries that show only a call come without a potency. Calls of active or inactive are those of the source. The call rests on the fitted dose curve.
Potency means the concentration at half of the fitted maximal effect.

A short description of the assay: Primary qHTS to identify inhibitors of SARS-CoV-2 cell entry (AID 1645846). Further: nearly all actives have a fitted effect of over 45% in size. To be noted: SARS-CoV-2 pseudovirus cell entry assay, luminescence; activity change, negative = inhibition: at 57.1 µM (top of the series) unless noted; series mostly up to 57.1 µM. In a few lines: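 Data are normalized to wells receiving SARS-CoV-2-S pseudoparticles and those given bald particles. Entry signal was luciferase luminescence in stable hACE2 Expi293F cells, 48 hr post-infection, after 1 hr compound pretreatment.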
Regarding `NC(=O)NC1N=C([O][Al])NC1=O` (stereo unspecified), the activity change, negative = inhibition was -0.751%. For `CC(=O)OC(C)C[N+](C)(C)C` (stereo unspecified), the Potency entry was “inactive”. `CCCC(=O)O[C@]1(C(=O)CO)CC[C@H]2[C@@H]3CCC4=CC(=O)CC[C@]4(C)[C@H]3[C@@H](O)C[C@@]21C`: the activity change, negative = inhibition was -10%. Regarding `CC1(C)O[C@@H]2C[C@H]3[C@@H]4CCC5=CC(=O)C=C[C@]5(C)[C@@H]4[C@@H](O)C[C@]3(C)[C@]2(C(=O)CO)O1`, the Potency entry was “inactive”.

For `O=C1O[C@H](CO)[C@@H](O)[C@H](O)[C@H]1O`, the activity change, negative = inhibition was -15.4%. For `CCCC(=O)O[C@]1(C(=O)COC(=O)CC)CC[C@H]2[C@@H]3CCC4=CC(=O)CC[C@]4(C)[C@H]3[C@@H](O)C[C@@]21C`, the activity change, negative = inhibition was -22.2% [at 27.1 µM].

Turning to `CC1c2ccccc2CN1NC(=O)c1ccc(Cl)c(S(N)(=O)=O)c1` (stereo unspecified), the activity change, negative = inhibition is -22.6%. In the case of `CO[C@@]1(NC(=O)Cc2cccs2)C(=O)N2C(C(=O)O)=C(COC(N)=O)CS[C@@H]21`, the Potency result is “inactive”. The same measure, in the same setting: the figure for `CN(C)c1ccc2nc3ccc(=[N+](C)C)cc-3sc2c1` is 8.91 µM (active) and 7.08 µM (active); for `CO[C@@]1(NC(=O)CSCC#N)C(=O)N2C(C(=O)O)=C(CSc3nnnn3C)CS[C@@H]21` it is “inactive”. As to `CC(=O)N(CC(O)CO)c1c(I)c(C(=O)NCC(O)CO)c(I)c(C(=O)NCC(O)CO)c1I` (stereo unspecified), the Potency result is “inactive”. Turning to `CC(=O)NS(=O)(=O)c1ccc(N)cc1`, the Potency entry was “inactive”. The same measure, in the same setting: the entry for `C[N+]1(C)[C@@H]2CC(OC(=O)[C@H](CO)c3ccccc3)C[C@H]1[C@@H]1O[C@@H]12` (stereo partly specified) is “inactive”. As to `COC(=O)C1=C(C)NC(C)=C(C(=O)OCCc2ccc(N3CCN(C(c4ccccc4)c4ccccc4)CC3)cc2)C1c1cccc([N+](=O)[O-])c1` (stereo unspecified), the activity change, negative = inhibition is -16.7%. Turning to `Nc1ccc(C(=O)O)cc1`, the Potency entry is “inactive”. As for `CCCCCCCCCCCCCCCCO`, the activity change, negative = inhibition is -7.94%.
